# Test results taken from PubChem BioAssay (NCATS).
# Records with an inconclusive call do not appear. A number with no mark means an inactive call. Calls come from the whole dose curve; as a rule, active = well fitted curve in the direction sought with a large enough effect; inconclusive = small, poorly fitted or top-dose-only effect, or another doubt; inactive = no such curve, though single readings can be large or run the other way. Residues, ends and D or L forms follow the SMILES beside them. *: point of attachment. Cbz = O=C(OCc1ccccc1)*
# Molecular target: Metallo-beta-lactamase type 2 (Klebsiella pneumoniae) (UniProt C7C422)
# Assay: qHTS to identify inhibitors of the New Delhi Metallo-beta-lactamase (NDM): assay validation screen against the NCATS LOPAC Collection (AID 1794843);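 note: nitrocefin turnover by NDM-1 measured as 485 nm absorbance at plateau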
# Settings: NDM-1 enzyme, nitrocefin hydrolysis, absorbance 485 nm; series mostly up to 38.4 µM; activity change, negative = inhibition: at the top concentration
# Procedure, shortened: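 NDM-1 at 2 nM final in 50 mM HEPES pH 7.0 with 1 uM ZnSO4 and 0.01% Tween20 was preincubated with library compounds in DMSO. Nitrocefin (50 uM stock) was then added, and absorbance at 485 nm was read at the kinetic plateau.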
# % is set by controls: 0 for no effect and ±100 for the full control effect.
# Chain of Metallo-beta-lactamase type 2 (Klebsiella pneumoniae) (C7C422 whole entry, looked up): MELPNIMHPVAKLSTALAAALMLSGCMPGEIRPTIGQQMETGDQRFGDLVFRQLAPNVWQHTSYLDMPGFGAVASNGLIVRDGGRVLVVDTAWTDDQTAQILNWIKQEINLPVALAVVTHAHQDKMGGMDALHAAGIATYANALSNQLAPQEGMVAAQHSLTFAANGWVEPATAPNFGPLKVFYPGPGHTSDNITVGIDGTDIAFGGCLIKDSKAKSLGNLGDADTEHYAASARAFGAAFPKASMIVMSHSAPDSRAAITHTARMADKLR
row,Compound,"activity change, negative = inhibition [%]"
1,N[C@H]1CONC1=O,1.98
2,O=C1C2C=CC=CC2=NC(=S)N1CCN1CCC(=C(c2ccc(F)cc2)c2ccc(F)cc2)CC1 (stereo unspecified),-0.693
3,CC(C)(C)NCC(O)COc1cccc2[nH]c(=O)[nH]c12 (stereo unspecified),-0.582
4,[N-]=[N+]=Nc1ccc(C(=O)CSC[C@H](NC(=O)CC[C@H](N)C(=O)O)C(=O)NCC(=O)O)cc1,-3.65
5,CCCCCCCCCCCCCCC[C@H](O)[C@H](N)CO,-2.39
6,Cn1cc(C(=O)OCC2CCN(CCNS(C)(=O)=O)CC2)c2ccccc21,3.91
7,C=C1C[C@@]23CC[C@H]4[C@@](C)(CCC[C@@]4(C)C(=O)OC4OC(CO)C(O)C(O)C4O)[C@@H]2CC[C@]1(OC1OC(CO)C(O)C(O)C1OC1OC(CO)C(O)C(O)C1O)C3 (stereo partly specified),-0.924
8,COc1ccccc1N1CCN(CCCCN2C(=O)c3ccccc3C2=O)CC1,2.92
9,c1ccc(C2CN3CCSC3=N2)cc1 (stereo unspecified),-3.43
10,CSC(N)=NCCC[C@H](N)C(=O)O,-11.6
11,O=C(O)c1cccnc1C(=O)O,-0.866
12,CC(C)[C@H](NC(=O)OCc1ccccc1)C(=O)N[C@H](C=O)Cc1ccccc1 (Cbz-Val-Phe-aldehyde),-4.9
13,Oc1cc2c(cc1O)C(c1ccccc1)CNCC2 (stereo unspecified),-0.247
14,CNc1ncnc2c1ncn2[C@H]1C[C@H](OP(=O)(O)O)[C@@H](COP(=O)(O)O)O1,-8.63
15,COC(=O)C1=C(C)NC(C)=C([N+](=O)[O-])C1c1ccccc1C(F)(F)F (stereo unspecified),9.15
16,C=C1C[C@@]23CC[C@H]4[C@@](C)(CCC[C@@]4(C)C(=O)O)[C@@H]2CC[C@]1(O)C3,-0.346
